# Assay results reported in article PMC8384837, “Expanding the binding specificity for RNA recognition by a PUF domain”.
# What was measured:
# Test in all cases: yeast three-hybrid, YBZ-1, SC-Leu-His + 0.5 mM 3-AT, 4 days
# Conditions in all cases: tags: N-Gal4 AD-HA kept; label: inside an RPR1-promoter hybrid RNA with tandem MS2 sites; ssRNA
# PUM1 PUF domain R7-KRC = PUM1 PUF domain R7-KRC (Homo sapiens, UniProt Q14671 828-1176, S1079K;N1080R;E1083C)
# In short: (§1)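 Sequencing with Illumina followed PCR amplification of the repeat regions from transformants grown four days on SC-Leu (input) or SC-Leu-His + 0.5 mM 3-AT (selection). The transformants were strain YBZ-1 with a LexA–MS2 coat fusion and a HIS3 reporter, carrying Pumilio-1 PUF domain libraries and matching RNA elements. The interaction score is the log change in variant frequency from input to selection, computed in log2 with a pseudocount of 1 for absent variants.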
# PUM1 PUF domain R7-RSV = PUM1 PUF domain R7-RSV (Homo sapiens, UniProt Q14671 828-1176, S1079R;N1080S;E1083V)
# In short: as §1
# PUM1 PUF domain R7-LNG = PUM1 PUF domain R7-LNG (Homo sapiens, UniProt Q14671 828-1176, S1079L;E1083G)
# In short: as §1
# PUM1 PUF domain R1-RGV = PUM1 PUF domain R1-RGV (Homo sapiens, UniProt Q14671 828-1176, S863R;R864G;Q867V)
# In short: as §1
# PUM1 PUF domain R1-HWR = PUM1 PUF domain R1-HWR (Homo sapiens, UniProt Q14671 828-1176, S863H;R864W;Q867R)
# In short: as §1
# PUM1 PUF domain R4-PHS = PUM1 PUF domain R4-PHS (Homo sapiens, UniProt Q14671 828-1176, N971P;Q975S)
# In short: as §1
# PUM1 PUF domain R2-RRH = PUM1 PUF domain R2-RRH (Homo sapiens, UniProt Q14671 828-1176, N899R;Y900R;Q903H)
# In short: as §1
# PUM1 PUF domain R2-LWA = PUM1 PUF domain R2-LWA (Homo sapiens, UniProt Q14671 828-1176, N899L;Y900W;Q903A)
# In short: as §1
# PUM1 PUF domain R8-QWC = PUM1 PUF domain R8-QWC (Homo sapiens, UniProt Q14671 828-1176, N1122Q;Y1123W;Q1126C)
# In short: as §1
# PUM1 PUF domain R8-MFR = PUM1 PUF domain R8-MFR (Homo sapiens, UniProt Q14671 828-1176, N1122M;Y1123F;Q1126R)
# In short: as §1
# PUM1 PUF domain R5-GTQ = PUM1 PUF domain R5-GTQ (Homo sapiens, UniProt Q14671 828-1176, C1007G;R1008T)
# In short: as §1
# PUM1 PUF domain R5-RYA = PUM1 PUF domain R5-RYA (Homo sapiens, UniProt Q14671 828-1176, C1007R;R1008Y;Q1011A)
# In short: as §1
# PUM1 PUF domain R3-ARS = PUM1 PUF domain R3-ARS (Homo sapiens, UniProt Q14671 828-1176, C935A;Q939S)
# In short: as §1
# PUM1 PUF domain R3-RAF = PUM1 PUF domain R3-RAF (Homo sapiens, UniProt Q14671 828-1176, C935R;R936A;Q939F)
# In short: as §1
# PUM1 PUF domain R5-KGE = PUM1 PUF domain R5-KGE (Homo sapiens, UniProt Q14671 828-1176, C1007K;R1008G;Q1011E)
# In short: as §1
# PUM1 PUF domain R4-API = PUM1 PUF domain R4-API (Homo sapiens, UniProt Q14671 828-1176, N971A;H972P;Q975I)
# In short: as §1
# PUM1 PUF domain R4-DRG = PUM1 PUF domain R4-DRG (Homo sapiens, UniProt Q14671 828-1176, N971D;H972R;Q975G)
# In short: as §1
# PUM1 PUF domain R4-THL = PUM1 PUF domain R4-THL (Homo sapiens, UniProt Q14671 828-1176, N971T;Q975L)
# In short: as §1
# PUM1 PUF domain R3-PWN = PUM1 PUF domain R3-PWN (Homo sapiens, UniProt Q14671 828-1176, C935P;R936W;Q939N)
# In short: as §1
# PUM1 PUF domain R6-IFM = molecular target: T1, PUM1 PUF domain R6-IFM (Homo sapiens, UniProt Q14671 828-1176, N1043I;Y1044F;Q1047M)
# T1 sequence: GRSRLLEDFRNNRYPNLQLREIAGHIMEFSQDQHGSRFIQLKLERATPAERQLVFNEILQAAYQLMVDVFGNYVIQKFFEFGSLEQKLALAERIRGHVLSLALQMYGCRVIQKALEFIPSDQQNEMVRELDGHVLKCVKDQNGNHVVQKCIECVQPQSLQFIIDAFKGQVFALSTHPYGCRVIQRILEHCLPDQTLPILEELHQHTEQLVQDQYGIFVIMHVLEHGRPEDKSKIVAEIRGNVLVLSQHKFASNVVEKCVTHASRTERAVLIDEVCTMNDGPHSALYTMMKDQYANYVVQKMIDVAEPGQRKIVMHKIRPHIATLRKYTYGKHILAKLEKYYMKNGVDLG
# In short: as §1
sequence,measurement,setting,value
GGCUAGAACUAGUGGAUCCCCCGGCGCCCGGCGGCUCGAGCCCGGGUAAGUCUAAAUAGUCUGCAUGCCGCCGGGCGCCAUGCCUGCAGGUCGACUCUAGAAAACAUG,binding signal,PUM1 PUF domain R7-KRC,4.66 log2 enrichment (interaction score)
same,binding signal,PUM1 PUF domain R7-RSV,1.68 log2 enrichment (interaction score)
GGCUAGAACUAGUGGAUCCCCCGGCGCCCGGCGGCUCGAGCCCGGGUAAGUUUAAAUAGUCUGCAUGCCGCCGGGCGCCAUGCCUGCAGGUCGACUCUAGAAAACAUG,binding signal,PUM1 PUF domain R7-RSV,2.32 log2 enrichment (interaction score)
same,binding signal,PUM1 PUF domain R7-LNG,6.18 log2 enrichment (interaction score)
GGCUAGAACUAGUGGAUCCCCCGGCGCCCGGCGGCUCGAGCCCGGGUAAGUGUAAAUCGUCUGCAUGCCGCCGGGCGCCAUGCCUGCAGGUCGACUCUAGAAAACAUG,binding signal,PUM1 PUF domain R1-RGV,2.51 log2 enrichment (interaction score)
same,binding signal,PUM1 PUF domain R1-HWR,5.91 log2 enrichment (interaction score)
GGCUAGAACUAGUGGAUCCCCCGGCGCCCGGCGGCUCGAGCCCGGGUAAGUGUAUAUAGUCUGCAUGCCGCCGGGCGCCAUGCCUGCAGGUCGACUCUAGAAAACAUG,binding signal,PUM1 PUF domain R4-PHS,7.03 log2 enrichment (interaction score)
GGCUAGAACUAGUGGAUCCCCCGGCGCCCGGCGGCUCGAGCCCGGGUAAGUGUAAAAAGUCUGCAUGCCGCCGGGCGCCAUGCCUGCAGGUCGACUCUAGAAAACAUG,binding signal,PUM1 PUF domain R2-RRH,0.36 log2 enrichment (interaction score)
same,binding signal,PUM1 PUF domain R2-LWA,6.09 log2 enrichment (interaction score)
GGCUAGAACUAGUGGAUCCCCCGGCGCCCGGCGGCUCGAGCCCGGGUAAGCGUAAAUAGUCUGCAUGCCGCCGGGCGCCAUGCCUGCAGGUCGACUCUAGAAAACAUG,binding signal,PUM1 PUF domain R8-QWC,2.08 log2 enrichment (interaction score)
same,binding signal,PUM1 PUF domain R8-MFR,5.35 log2 enrichment (interaction score)
GGCUAGAACUAGUGGAUCCCCCGGCGCCCGGCGGCUCGAGCCCGGGUAAGUGUUAAUAGUCUGCAUGCCGCCGGGCGCCAUGCCUGCAGGUCGACUCUAGAAAACAUG,binding signal,PUM1 PUF domain R5-GTQ,2.42 log2 enrichment (interaction score)
same,binding signal,PUM1 PUF domain R5-RYA,4.8 log2 enrichment (interaction score)
GGCUAGAACUAGUGGAUCCCCCGGCGCCCGGCGGCUCGAGCCCGGGUAAGUGUAAAGAGUCUGCAUGCCGCCGGGCGCCAUGCCUGCAGGUCGACUCUAGAAAACAUG,binding signal,PUM1 PUF domain R2-RRH,3.09 log2 enrichment (interaction score)
same,binding signal,PUM1 PUF domain R2-LWA,2.94 log2 enrichment (interaction score)
GGCUAGAACUAGUGGAUCCCCCGGCGCCCGGCGGCUCGAGCCCGGGUAAGUGUAAUUAGUCUGCAUGCCGCCGGGCGCCAUGCCUGCAGGUCGACUCUAGAAAACAUG,binding signal,PUM1 PUF domain R3-ARS,1.78 log2 enrichment (interaction score)
same,binding signal,PUM1 PUF domain R3-RAF,3.3 log2 enrichment (interaction score)
GGCUAGAACUAGUGGAUCCCCCGGCGCCCGGCGGCUCGAGCCCGGGUAAGUGUAAGUAGUCUGCAUGCCGCCGGGCGCCAUGCCUGCAGGUCGACUCUAGAAAACAUG,binding signal,PUM1 PUF domain R3-ARS,0.93 log2 enrichment (interaction score)
GGCUAGAACUAGUGGAUCCCCCGGCGCCCGGCGGCUCGAGCCCGGGUAAGUGUAAAUUGUCUGCAUGCCGCCGGGCGCCAUGCCUGCAGGUCGACUCUAGAAAACAUG,binding signal,PUM1 PUF domain R1-RGV,2.5 log2 enrichment (interaction score)
same,binding signal,PUM1 PUF domain R1-HWR,3.32 log2 enrichment (interaction score)
GGCUAGAACUAGUGGAUCCCCCGGCGCCCGGCGGCUCGAGCCCGGGUAAGUGUCAAUAGUCUGCAUGCCGCCGGGCGCCAUGCCUGCAGGUCGACUCUAGAAAACAUG,binding signal,PUM1 PUF domain R5-KGE,5.15 log2 enrichment (interaction score)
same,binding signal,PUM1 PUF domain R5-RYA,4.95 log2 enrichment (interaction score)
GGCUAGAACUAGUGGAUCCCCCGGCGCCCGGCGGCUCGAGCCCGGGUAAGUGUAAAUAGUCUGCAUGCCGCCGGGCGCCAUGCCUGCAGGUCGACUCUAGAAAACAUG,binding signal,PUM1 PUF domain R4-PHS,5.43 log2 enrichment (interaction score)
same,binding signal,PUM1 PUF domain R4-API,3.05 log2 enrichment (interaction score)
same,binding signal,PUM1 PUF domain R3-ARS,4.04 log2 enrichment (interaction score)
same,binding signal,PUM1 PUF domain R4-DRG,2.71 log2 enrichment (interaction score)
same,binding signal,PUM1 PUF domain R5-GTQ,2.12 log2 enrichment (interaction score)
same,binding signal,PUM1 PUF domain R8-QWC,3 log2 enrichment (interaction score)
same,binding signal,PUM1 PUF domain R2-LWA,1.62 log2 enrichment (interaction score)
same,binding signal,PUM1 PUF domain R8-MFR,3.78 log2 enrichment (interaction score)
same,binding signal,PUM1 PUF domain R5-KGE,2.24 log2 enrichment (interaction score)
same,binding signal,PUM1 PUF domain R4-THL,4.66 log2 enrichment (interaction score)
same,binding signal,PUM1 PUF domain R5-RYA,1.12 log2 enrichment (interaction score)
same,binding signal,PUM1 PUF domain R3-PWN,2.55 log2 enrichment (interaction score)
GGCUAGAACUAGUGGAUCCCCCGGCGCCCGGCGGCUCGAGCCCGGGUAAGUGAAAAUAGUCUGCAUGCCGCCGGGCGCCAUGCCUGCAGGUCGACUCUAGAAAACAUG,binding signal,PUM1 PUF domain R6-IFM,6.96 log2 enrichment (interaction score)
